Inconclusive results are not listed. Values without a mark were called inactive. Calls of active or inactive are those of the source. Calls come from the whole dose curve; as a rule, active = well fitted cell-killing curve with a large enough effect in the repeat runs; inconclusive = weak or mixed curves, or effect the other way; inactive = flat fitted curve, though single readings scatter.
experiment: qHTS assay to identify small molecule antagonists of the androgen receptor (AR) signaling pathway using the MDA cell line in the presence of 0.5 nM R1881 - cell viability counter screen (AID 1259242); details: MDA-kb2 viability, CellTiter-Fluor protease fluorescence, 16 h; series mostly up to 92.4 µM; note: nearly all actives have a fitted effect of over 45% in size
Source text: U.S. Tox21 Program National Center for Advancing Translational Sciences [NCATS] NIH Chemical Genomics Center [NCGC] U.S. Environmental Protection Agency [EPA] National Institutes of Environmental Health Sciences [NIEHS] National Toxicology Program [NTP] U.S. Food and Drug Administration [FDA] Tox21 Assay Overview: Androgen receptor (AR) is an important member of the nuclear receptor family. Its signaling plays a critical role in AR-dependent prostate cancer and other androgen related diseases. Considerable attention has been given in the past decades to develop methods to study and screen for the environmental chemicals that have the potential to interfere with metabolic homeostasis, reproduction, developmental and behavioral functions. Therefore AR binding assay for screening androgen antagonists can be used to identify potential endocrine disruptors. MDA-kb2 cells (from ATCC, deposited by Wilson et al.) were used to screen for AR inhibitors against Tox21 compound libraries. These cells are human breast carcinoma cells that were stably transfected with a luciferase reporter gene under control of the MMTV promoter that contains response elements for both androgen receptor (AR) and glucocorticoid receptor (GR). The current screening for identification of AR inhibitors against Tox21 libraries used lower concentration of (0.5 nM) R1881 as a stimulator. The cytotoxicity of the Tox21 compound libraries against MDA-kb2 cell line was tested by measuring live-cell protease activity using CellTiter-Fluor assay in the same wells.
Tox21 Assay Protocol Summary: MDA-kb2 cells (cells cultured without CO2) were dispensed at 3,000 cells/well in 4 uL of culture medium into white wall/solid-bottom 1536-well plates (Corning Life Sciences, Corning, NY) using a Multidrop Combi (ThermoFisher Scientific, Waltham, MA) dispenser. After the assay plates were incubated at a 37C and 0% CO2 for 5 hr, 23 nL of compounds dissolved in DMSO, positive controls or DMSO only was transferred to the assay plate by a Pintool station (Kalypsys, San Diego, CA). The transfer of compounds was followed by the addition of 1 uL of 0.5 nM (final concentration) agonist (R1881)/culture medium using a Flying Reagent Dispenser (FRD, Aurora Discovery, San Diego, CA). The plates were incubated at 37C and 0% CO2 for 16 hr. For cytotoxicity assay, 1 uL of CellTiter-Fluor reagent (Promega Corporation, Madison, WI) was added to each well using the FRD and after 30 min incubation at 37C and 0% CO2, The fluorescence intensity was measured using ViewLux plate reader (PerkinElmer, Shelton, CT).
% is set by controls: 0 for no effect and ±100 for the full control effect.

SMILES | outcome | viability change, negative = cytotoxic
O=C(Cl)c1cccc([N+](=O)[O-])c1 | inactive | 
C[C@]12C(=O)OC(=O)[C@H]1[C@H]1C=C[C@@H]2C1 | inactive | 
COc1cc(N)c(Cl)cc1C(=O)NC1CCN(Cc2ccccc2)CC1 | inactive | 
CCCCCCCCCCCCOCCOS(=O)(=O)O | inactive | 
COc1cc(C)ccc1C(C)C | inactive | 
NCCCN1CCN(CCCN)CC1 | inactive | 
CC(=O)N(CC(O)CN(C(C)=O)c1c(I)c(C(=O)NCC(O)CO)c(I)c(C(=O)NCC(O)CO)c1I)c1c(I)c(C(=O)NCC(O)CO)c(I)c(C(=O)NCC(O)CO)c1I (stereo not given) | inactive | 
CN1CCN(C2=Nc3ccccc3Oc3ccc(Cl)cc32)CC1 | inactive | 
CCCCNC(=S)NCCCC | inactive | 
COC(C)CCO (stereo not given) | inactive | 
OCc1ccccc1O | inactive | 
NC(=O)NS(=O)(=O)c1ccc(Cl)cc1 | inactive | 
CC(C)NCC(O)COc1ccc(CCOCC2CC2)cc1 (stereo not given) | inactive | 
ClC(Cl)Cl | inactive | 
CC[C@H]1CC[C@H](NCc2cc3c(cc2OC)[C@H]2C[C@H]2C(=O)N3C)[C@H](c2ccccc2)N1 | inactive | 
O=C(O)c1ccccc1Nc1cc(Cl)ccc1C(=O)O |  | -0.133% [at 19 µM]
O=c1[nH]c(=O)n([C@H]2C[C@H](O)[C@@H](CO)O2)cc1C(F)(F)F | inactive | 
CCCC(CCC)(C(=O)OCC)C(=O)OCC | inactive | 
Cc1cc2nc(N)sc2cc1C | inactive | 
C[C@@H](N)C(=O)O | inactive | 

SMILES | outcome | viability change, negative = cytotoxic
CC1=C(O)C(=O)OC1C (stereo not given) | inactive | 
CC(C)C1=CC2=CC[C@@H]3[C@](C)(CCC[C@@]3(C)C(=O)O)[C@H]2CC1 | inactive | 
O=CCCc1ccccc1 | inactive | 
CCCN(CCC)C(=O)C(CCC(=O)O)NC(=O)c1ccccc1 (stereo not given) | inactive | 
Cc1ccc(C(C)C)cc1O | inactive | 
CCN(O)CC | inactive | 
CN1CCN(c2c(F)cc3c(=O)c(C(=O)O)cn4c3c2SCC4)CC1 | inactive | 
c1ccc(CN(CC2=NCCN2)c2ccccc2)cc1 | inactive | 
Cc1cn([C@@H]2O[C@H](CO)[C@@H](O)[C@@H]2F)c(=O)[nH]c1=O | inactive | 
CC(C)Nc1nc(N)nc(Cl)n1 | inactive | 
CCCCNc1ccc(C(=O)OCCN(CC)CC)cc1 | inactive | 
CCCNC(C)C(=O)Nc1c(C)csc1C(=O)OC (stereo not given) | inactive | 
CO[Si](C)(C)OC | inactive | 
O=C(C(Cl)Cl)N1CCOC12CCCCC2 | inactive | 
COC(=O)C(C)O (stereo not given) | inactive | 
CCCCNCCCC | inactive | 
Cc1cc(S(=O)(=O)O)c(N)cc1Cl | inactive | 
CCOC(=O)C1CC(=O)C(=C(O)C2CC2)C(=O)C1 (stereo not given) | inactive | 
O=c1oc2c(O)c(O)cc3c(=O)oc4c(O)c(O)cc1c4c23 |  | -6.98% [at 19 µM]
Clc1cccc(-c2cc(Cl)cc(Cl)c2)c1 | inactive | 

Reference: PubChem BioAssay (Tox21)
